Source: PubChem BioAssay (NCATS)
Records with an inconclusive call do not appear. Entries that show only a call come without a potency. Calls of active or inactive are those of the source. Calls follow the shape of the dose curve; as a rule, active = well fitted inhibition curve with a large enough effect; inconclusive = small, poorly fitted or top-dose-only effect; inactive = no such curve, though single readings can be large or run the other way.

Tested on: not listed separately
Experiment: Primary qHTS for small molecule stabilizers of the endoplasmic reticulum resident proteome: Secreted ER Calcium Modulated Protein (SERCaMP) assay (AID 1508630)
Details: SH-SY5Y GLuc-SERCaMP (Gaussia luciferase released on ER calcium loss) secretion, thapsigargin, luminescence; series mostly up to 38.4 µM
Summary of the method: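 The SH-SY5Y reporter protocol was run at 3 concentrations up to 38.3 uM (primary) or 11 concentrations (follow-up): 16 h compound, 100 nM thapsigargin for 4 h, then extracellular luciferase luminescence.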

SMILES	outcome
NC(=O)CI	inactive
CO[C@H]1CC=C2CCN3CCC4=C(CC(=O)OC4)[C@]23C1	inactive
Clc1cc(I)cc(Cl)c1NC1=NCCN1	inactive
NC(N)=Nc1ccc2[nH]c3c(c2c1)C[C@@]1(O)[C@H]2Cc4ccc(O)c5c4[C@@]1(CCN2CC1CC1)[C@H]3O5	inactive

Biological target: Papain (Carica papaya) (UniProt P00784)
Sequence (P00784 whole entry, looked up): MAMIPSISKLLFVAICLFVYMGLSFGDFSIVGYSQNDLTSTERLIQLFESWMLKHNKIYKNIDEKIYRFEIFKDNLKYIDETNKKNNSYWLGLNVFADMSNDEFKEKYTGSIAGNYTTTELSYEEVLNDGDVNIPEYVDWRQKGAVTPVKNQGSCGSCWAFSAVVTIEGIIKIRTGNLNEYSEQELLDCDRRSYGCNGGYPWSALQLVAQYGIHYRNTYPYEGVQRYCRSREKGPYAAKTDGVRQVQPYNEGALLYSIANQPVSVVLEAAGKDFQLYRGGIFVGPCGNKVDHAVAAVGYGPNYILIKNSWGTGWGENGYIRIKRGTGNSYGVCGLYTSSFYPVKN
Experiment: Primary qHTS assay for inhibitors of the protease papain (AID 1645873);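 also: papain turnover of Z-FR-AMC read as the AMC fluorescence gain over 10 min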
Details: papain Z-FR-AMC cleavage, AMC fluorescence; series mostly up to 49.8 µM

SMILES	Potency
COc1ccc(CNC(=O)/C=C/c2ccc3[nH]cc(CCN(C)C)c3c2)cc1	inactive
CN(C(=O)Cc1ccc(Cl)c(Cl)c1)C(CN1CCCC1)c1cccc(OCC(=O)O)c1 (configuration not stated)	inactive
CCOC(=O)c1ncn2c1[C@@H]1CCCN1C(=O)c1cc(OC)ccc1-2	inactive
CC(N)Cc1c[nH]c2ccc(OCc3cccs3)cc12 (configuration not stated)	inactive
NC(CCCCCP(=O)(O)O)C(=O)O (configuration not stated)	inactive
CCCN1CCc2cc(O)cc3c2[C@H]1Cc1ccc(O)c(O)c1-3	inactive
NC(=O)CI	inactive
NC(C(=O)O)c1cc(=O)[nH]o1 (configuration not stated)	inactive
C[N+]1(C)CCc2cc3c(cc2[C@H]1[C@@H]1OC(=O)c2c1ccc1c2OCO1)OCO3	inactive
C=CCN1C[C@@H](C)N([C@H](c2ccc(C(=O)N(CC)CC)cc2)c2cccc(OC)c2)C[C@@H]1C	inactive
C[N+](C)(C)CC#CCOC(=O)Nc1cccc(Cl)c1	inactive
CCCN(CCC)C1Cc2cc(OC)c(OC)cc2C1	inactive
Cc1c2ccncc2c(C)c2c1[nH]c1ccccc12	inactive
CC(N)Cc1c[nH]c2ccc(O)cc12 (configuration not stated)	inactive
C[N+](C)(C)CCOC(=O)CBr	inactive
NC(=O)c1ccc(OCC(O)CN2CC=C(c3ccc(F)cc3)CC2)cc1 (configuration not stated)	inactive
C[C@H](Cc1ccc2c(c1)OC(C(=O)O)(C(=O)O)O2)NC[C@H](O)c1cccc(Cl)c1	inactive
C[N+]1(C)CCN(c2ccccc2)CC1	inactive
C#CCN[C@H](C)Cc1ccccc1	inactive

SMILES	Potency
CN1CC[C@@]2(C)c3cc(O)ccc3N(C)C12 (some centres not stated)	inactive
c1ccc2cc(CC3=NCCN3)ccc2c1	inactive
CO[C@H]1CC=C2CCN3CCC4=C(CC(=O)OC4)[C@]23C1	inactive
Clc1cc(I)cc(Cl)c1NC1=NCCN1	inactive
CC12NC(Cc3ccccc31)c1ccccc12 (configuration not stated)	inactive
CCCC[N+]1(C)C2CC(OC(=O)[C@H](CO)c3ccccc3)CC1C1OC12 (some centres not stated)	inactive
CCCN(CCC)CCc1ccc(O)c(O)c1	inactive
O=C1C=CC(=O)C=C1	inactive
NCCc1ccc(S(=O)(=O)F)cc1	inactive
N#CCCN	inactive
NC(=O)c1cc(N2CC2)c([N+](=O)[O-])cc1[N+](=O)[O-]	inactive
CN1CCc2cccc(Cl)c2CC1	inactive
C[N+]1(C)CCOC(O)(c2ccc(-c3ccc(C4(O)C[N+](C)(C)CCO4)cc3)cc2)C1 (configuration not stated)	inactive
NC(=O)COc1c(F)cc(SCCNS(=O)(=O)c2ccccc2)cc1F	inactive
NNC(N)=O	inactive
NC(N)=Nc1ccc2[nH]c3c(c2c1)C[C@@]1(O)[C@H]2Cc4ccc(O)c5c4[C@@]1(CCN2CC1CC1)[C@H]3O5	inactive
CC(N)[C@H](O)c1ccc(O)c(O)c1 (some centres not stated)	inactive
CP(=O)(O)C1=CCNCC1	inactive
CN1CCc2cc(O)cc3c2[C@H]1Cc1ccc(O)c(O)c1-3	inactive
